In PubChem BioAssay (Tox21):
Inconclusive results are not listed. Entries that show only a call come without a potency. Where a structure was tested more than once in an assay, its records may differ in their call. Activity calls are given as the source filed them. The call rests on the fitted dose curve.

Experiment: qHTS assay to identify small molecule agonists of the AP-1 signaling pathway - cell viability counter screen (AID 1159525); further: nearly all actives have a fitted effect of over 55% in size
Conditions: ME-180 (cervical carcinoma) AP-1-bla cells viability, ATP luminescence, 5 h; series mostly up to 76.8 µM
Source text: National Center for Advancing Translational Sciences [NCATS]
NIH Chemical Genomics Center [NCGC]
U.S. Environmental Protection Agency [EPA]
National Institutes of Environmental Health Sciences [NIEHS]
National Toxicology Program [NTP]
U.S. Food and Drug Administration [FDA]
Activator protein-1 (AP-1), a transcription factor, plays an important role in tumor genesis by regulating genes involved in cell proliferation, differentiation, apoptosis, and angiogenesis. AP-1 activity is induced by a complex network of signaling pathways that involves extracellular signals, such as growth factors. The AP-1 protein complex formed from c-Fos and c-Jun binding to the AP-1 response element results in transcriptional activation of genes containing such elements within their promoter.
Low molecular weight molecules have been discovered and developed to modulate various components of these signaling pathways, for example, MAP kinase inhibitors. However, many points of pathway modulation remain untested due to the lack of chemical probes making this signaling locus of general interest.
Using a beta-lactamase reporter-gene under control of the AP-1 response element, a cell-based assay [CellSensor(TM) AP-1-bla ME-180 developed by Invitrogen Corp.] was used to measure EGF-induced signaling. The Tox21 10K library compounds were measured for their ability to positively modulate the action of EC50 EGF on reporter gene activity. Compounds were screened in a 15-pt titration series in 1536-well format. The cytotoxicity of the Tox21 compound library against this cell line was tested in parallel by measuring the intra cellular ATP content in the same wells.
Tox21 Assay Protocol Summary:
2500 cells/5uL in Opti-MEM medium containing 0.5% dialyzed FBS, 0.1 mM NEAA, 1 mM sodium pyruvate and 10 mM HEPES was dispensed into 1536-well black wall/clear bottom plates using a Multidrop dispenser and cells were cultured at 37 degrees Celsius overnight. Next day 23 nL of compounds dissolved in DMSO, positive controls or DMSO were delivered to each well using a pin tool. The plates were incubated at 37 degrees Celsius for 5 hours. 1 uL of LiveBLAzerTM B/G FRET substrate (Solution A+B+C+D) was added to each well using a Flying Reagent Dispenser. After incubated at room temperature for 2.5 hours the plates were measured on an EnVision plate reader at Excitation 405nm, Emission1=460nm and Emission 2=530nm. The %Activity was determined from the ratio of 460nm/530nm.
After the plates were read for Beta-Lactamase assay on Envision; 3 ul Cell Titer Glo (Promega) was added to measure the cytotoxicity and the plates were then incubated at RT in dark for 30 min. The luminescence was read on ViewLux (Perkin Elmer, Shelton, CT) using 6 sec exposure. ViewLux data was expressed as relative luminescence units.
For primary data analysis, raw plate reads for each titration point were first normalized relative to […] EGF control (100%) and DMSO only wells (basal, 0%).
For primary data analysis for viability assay, raw plate reads for each titration point were first normalized Tetra n-octyl ammonium bromide control (-100%) and DMSO (control, 100%).
Potency means the concentration at half of the fitted maximal effect.

Row | Structure (SMILES) | Potency | viability change, negative = cytotoxic
1 | c1ccc2sc(SSN3CCOCC3)nc2c1 | inactive | 
2 | O=C(O)c1ccccc1Nc1cccc(C(F)(F)F)c1 | inactive | 
3 | C=C(C)C1CC=C(C)CC1 (stereo not given) | inactive | 
4 | O=C(OCc1ccccc1)c1ccccc1O | inactive | 
5 | C#C[C@]1(O)CC[C@H]2[C@@H]3CCC4=Cc5oncc5C[C@]4(C)[C@H]3CC[C@@]21C | 54.9 µM (active) and inactive | 
6 | Cc1ccc2c(n1)Oc1ccc(C(C)C(=O)OCC(=O)N(C)C)cc1C2 (stereo not given) | inactive | 
7 | CCCCC(CC)COC(=O)c1ccc(N(C)C)cc1 (stereo not given) | inactive | 
8 | O=c1oc(=O)c2cc3c(=O)oc(=O)c3cc12 | inactive | 
9 | COC(=O)C1=C(C)NC(C)=C(C(=O)OCCN(C)Cc2ccccc2)C1c1cccc([N+](=O)[O-])c1 (stereo not given) | inactive | 
10 | c1cc(-c2ccncc2)ccn1 | inactive | 
11 | COc1cc([C@@H]2c3cc4c(cc3[C@H](O)[C@H]3COC(=O)[C@H]23)OCO4)cc(OC)c1OC | inactive | 
12 | COc1ccc(OC)c(C(O)CNC(=O)CN)c1 (stereo not given) | inactive | 
13 | O=C(/C=C/c1ccccc1)OCc1ccccc1 | inactive | 
14 | CCCCc1oc2ccccc2c1C(=O)c1cc(I)c(OCCN(CC)CC)c(I)c1 | 31.1 µM (active) | 
15 | COc1ccc(C(=O)CC(=O)c2ccc(C(C)(C)C)cc2)cc1 | inactive | 
16 | S=C(NC1CCCCC1)NC1CCCCC1 | inactive | 
17 | c1ccc(Nc2ccccc2)cc1 | inactive | 
18 | Brc1cc(Oc2cc(Br)c(Br)c(Br)c2Br)c(Br)c(Br)c1Br | 55.2 µM (active) and inactive | 
19 | O=C(COc1ccc(Cl)cc1)N1CCN(Cc2ccc3c(c2)OCO3)CC1 | inactive | 
20 | Nc1ncnc2nc[nH]c12 | inactive | 

Row | Structure (SMILES) | Potency | viability change, negative = cytotoxic
21 | COC(C)COC(C)COC(C)CO (stereo not given) | inactive | 
22 | CC(=O)c1ccccn1 | inactive | 
23 | CN1C(C(=O)Nc2ccccn2)=C(O)c2ccccc2S1(=O)=O | inactive | 
24 | Cc1cccc(N(C)C(=S)Oc2ccc3ccccc3c2)c1 | inactive | 
25 | Cn1cnc([N+](=O)[O-])c1Sc1ncnc2nc[nH]c12 | inactive | 
26 | Nc1ccc(Cl)cc1Cl | inactive | 
27 | COC(=O)CCC(=O)OC | inactive | 
28 | CCCC(=O)O | inactive | 
29 | O=C(Nc1ccc([N+](=O)[O-])cc1Cl)c1cc(Cl)ccc1O |  | 2.04% [at 15.8 µM] (inactive)
30 | CC(C)OB(OC(C)C)OC(C)C | inactive | 
31 | CCCCOCCOCCO | inactive | 
32 | COC(=O)c1ccccc1 | inactive | 
33 | CCCCCCCCCCCO | inactive | 
34 | CC(=O)O[C@]1(C(C)=O)CC[C@H]2[C@@H]3C=C(Cl)C4=CC(=O)[C@@H]5C[C@@H]5[C@]4(C)[C@H]3CC[C@@]21C | inactive | 
35 | CC(=O)Oc1ccccc1C(=O)Nc1ncc([N+](=O)[O-])s1 | inactive | 
36 | Clc1nc(Cl)c(Cl)c(Cl)c1Cl | inactive | 
37 | c1ccc2c(c1)c1cccc3ccc4cccc2c4c31 | inactive | 
38 | CC(=O)C1(C)CC2=C(CCCC2(C)C)CC1C (stereo not given) | inactive | 
39 | c1ccc2cc(Nc3ccc(Nc4ccc5ccccc5c4)cc3)ccc2c1 | inactive | 
40 | CCC(C)c1ccccc1O (stereo not given) | inactive | 
